# PubChem BioAssay (EPA / NIEHS)
# Records with an inconclusive call do not appear. The source made the active and inactive calls. Rule for the calls, unless noted: active = hit-call score of the fitted dose curve at least 0.9, where 1 is the maximum; inactive = score below 0.9.
# What was measured:
# [1] = CCTE_Harrill_HTTr_Viability_MCF7: CCTE's 6-hour Cell Viability Assessment for the High-Throughput Transcriptomics (HTTr) Platform, in MCF-7 cells cultured in DMEM + 10% fetal bovine serum, Harrill Lab (AID 2284010)
# Outline: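 Membrane integrity was scored by high-content imaging of propidium iodide dye exclusion after a 6 h exposure across an eight-point dilution series. Data were fitted bidirectionally relative to DMSO as negative control and baseline.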
# [2] = CCTE_Harrill_HTTr_Apoptosis_MCF7: CCTE's 6-hour Apoptosis Assessment for the High-Throughput Transcriptomics (HTTr) Platform, in MCF-7 cells cultured in DMEM + 10% fetal bovine serum, Harrill Lab (AID 2284011)
# Outline: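 MCF-7 cells in DMEM + 10% FBS exposed 6 h to chemicals over an eight-point dilution series. Caspase-3/7 activation imaged by high-content CellEvent Green staining; fitted bidirectionally versus DMSO.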
# [3] = CCTE_Harrill_HTTr_CellCount_MCF7: CCTE's Cell Proliferation Assessment for the High-Throughput Transcriptomics (HTTr) Platform, Harrill Lab (AID 2284012; active = hit-call score of the fitted dose curve at least 0.9, where 1 is the maximum;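 note: cells exposed to compound for six hours; intended direction is loss of nuclei count meaning fewer cells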)
# Outline: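 MCF-7 cells were exposed for 6 h to an eight-point dilution series; Hoechst-labeled nuclei were counted by high content imaging. Curves were fitted bidirectionally against DMSO as negative control and baseline, with signal loss indicating reduced cell count.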
Structure (SMILES),outcome [1],outcome [2],outcome [3],AC50 [1],AC50 [3],AC50 [2]
C1CCC(C2CCCCC2)CC1,inactive,inactive,inactive,,,
C[CH2][Hg][S]c1ccccc1C(=O)O,,inactive,,49.1 µM (active),50 µM (active),
CCOCn1c(-c2ccc(Cl)cc2)c(C#N)c(Br)c1C(F)(F)F,inactive,inactive,inactive,,,
Cc1cc(Cl)ccc1N,inactive,inactive,inactive,,,
O=C(NC(=O)c1c(F)cccc1F)Nc1ccc(Cl)cc1,inactive,inactive,inactive,,,
Cc1cccc(C)c1NC(=O)CN1CCCC1=O,inactive,inactive,inactive,,,
O=C(O)COc1ccc(Cl)cc1,inactive,inactive,inactive,,,
CC(C)=CC1C(C(=O)OCc2cccc(Oc3ccccc3)c2)C1(C)C (centres undefined),inactive,inactive,inactive,,,
CCCSP(=S)(OCC)Oc1ccc(Cl)cc1Cl (centres undefined),inactive,inactive,inactive,,,
O=C1C=CC(=O)c2ccccc21,,,,69.1 µM (active),76.2 µM (active),60.4 µM (active)
CCOC(=O)OC1=C(c2cc(C)ccc2C)C(=O)NC12CCC(OC)CC2 (centres undefined),inactive,inactive,inactive,,,
Cc1cc(SCc2sc(-c3ccc(C(F)(F)F)c(F)c3)nc2C)ccc1OCC(=O)O,inactive,inactive,inactive,,,
O=[N+]([O-])c1ccccc1O,inactive,inactive,inactive,,,
OCCN(CCO)CCO,inactive,inactive,inactive,,,
CC(O)(CS(=O)(=O)c1ccc(F)cc1)C(=O)Nc1ccc(C#N)c(C(F)(F)F)c1 (centres undefined),inactive,inactive,inactive,,,
O=CCCl,inactive,inactive,inactive,,,
C[C@H]1C(=O)O[C@@H]2CCN3CC=C(COC(=O)[C@](C)(O)[C@]1(C)O)[C@H]23,inactive,inactive,inactive,,,
COc1ccccc1N,inactive,inactive,inactive,,,
O=c1[nH]c2ccccc2n1C1CCN(CCCC(c2ccc(F)cc2)c2ccc(F)cc2)CC1,,,,77.9 µM (active),94.7 µM (active),60.9 µM (active)
OC[C@@H](O)[C@H]1O[C@@H]2O[C@H](C(Cl)(Cl)Cl)O[C@@H]2[C@H]1O,inactive,inactive,inactive,,,
Brc1ccc(Br)cc1,inactive,inactive,inactive,,,
Cc1cc(C(C)(C)c2ccc(O)c(C)c2)ccc1O,inactive,inactive,inactive,,,
N#CCCC(Br)(C#N)CBr (centres undefined),inactive,inactive,inactive,,,
